This is an account of results in PubChem BioAssay AID1851 (National Center for Advancing Translational Sciences (NCATS), 2009).

Out of some 16,000 compounds screened, about 5,700 (36%) were called active. Roughly 24% stayed inconclusive and do not appear here. The list shows a part of the results. A number with no mark means an inactive call. Calls come from the whole dose curve; as a rule, active = well fitted curve in the direction sought with a large enough effect; inconclusive = small, poorly fitted or top-dose-only effect, or effect the other way; inactive = no such curve, though single readings can be large or run the other way.
% is set by controls: 0 for no effect and ±100 for the full control effect.

Chain of Cytochrome P450 1A2 (Homo sapiens) (P05177 whole entry, looked up): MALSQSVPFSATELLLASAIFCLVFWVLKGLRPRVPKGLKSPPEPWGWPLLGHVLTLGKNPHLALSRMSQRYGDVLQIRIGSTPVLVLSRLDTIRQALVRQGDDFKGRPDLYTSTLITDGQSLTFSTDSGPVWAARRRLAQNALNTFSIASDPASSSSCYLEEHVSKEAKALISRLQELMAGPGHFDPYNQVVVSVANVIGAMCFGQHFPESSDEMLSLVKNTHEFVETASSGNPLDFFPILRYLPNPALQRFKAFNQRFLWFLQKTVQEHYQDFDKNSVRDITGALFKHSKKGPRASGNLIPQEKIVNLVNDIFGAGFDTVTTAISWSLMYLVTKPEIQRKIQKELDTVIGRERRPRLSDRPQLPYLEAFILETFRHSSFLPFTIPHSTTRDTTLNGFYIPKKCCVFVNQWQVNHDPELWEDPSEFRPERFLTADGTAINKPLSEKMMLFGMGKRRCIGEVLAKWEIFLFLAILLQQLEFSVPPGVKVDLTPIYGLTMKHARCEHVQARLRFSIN

This assay has as its target Cytochrome P450 1A2 (Homo sapiens) (UniProt P05177). Description: Cytochrome panel assay with activity outcomes. Particulars: recombinant CYP, pro-luciferin dealkylation, luminescence, p450-cyp1a2; series mostly up to 57.1 µM; activity, negative = inhibition: at the top concentration.
The AC50 is the midpoint of the concentration-response curve, whichever way the signal moves. For `COc1ccccc1-c1nc(NCc2cccnc2)c2ccccc2n1`, the AC50 is 0.794 µM (active).
Take `N/N=C1/CC(=O)NC(=O)N1`: the AC50 was 0.631 µM (active).
`CC(C)C(=O)N[C@H]1CCCN1C(=O)/C=C\c1ccccc1`: the activity, negative = inhibition was 1.37% [at 11.4 µM].
Consider `Cc1ccccc1N1CCN(S(=O)(=O)C[C@@]23CC[C@H](C[C@H]2NC(=O)[C@@H](N)CCS(C)(=O)=O)C3(C)C)CC1`, for which the “activity, negative = inhibition” value is -1.31%.
On the same count and under the same terms, the same measure for `C/C(=N/Nc1nc(C)cc(=O)[nH]1)C(=O)O`: -8.18% [at 11.4 µM]; for `CC(C)(C[C@@]1(C)NC(=O)NC1=O)OCc1ccccc1`: -12.1% [at 2.29 µM].
Turning to `Cc1cc2nc3[nH]c4c(Cl)cc(Cl)cc4c3nc2cc1C`, the AC50 is 0.631 µM (active).
Still for that read-out and setting: the same measure for `c1ccc(CNc2ncnc3ccc(-c4ccc5c(c4)OCO5)cc23)cc1`: 0.2 µM (active).
Take `Cn1cc(C(=O)c2cccc(Cl)c2Cl)cc1C(=O)O`: the “activity, negative = inhibition” value was 4.13%.
Turning to `Cc1ccc(C(=O)O)cc1N1C(=O)c2cccc3cc(Br)cc(c23)C1=O`, the “activity, negative = inhibition” value is -9.48%.
As to `CCCN(CCC)CCCNS(=O)(=O)c1cc(Br)cc2c1N(C(C)=O)CC2`, the “activity, negative = inhibition” value is -17.8%.
On to `O=C(NNC(=O)c1cc2cc3ccccc3nc2s1)c1cccc(Cl)c1`, for which the “activity, negative = inhibition” value is -25.7%.
Consider `CCCCC1(C)OC(=O)C(=Cc2ccc(N(CC)CC)cc2)C(=O)O1` (stereo not drawn), for which the AC50 is 5.01 µM (active).
Turning to `COc1ccc(C(=O)N2CCC3(CC2)CN(Cc2ccc(C#N)cc2)C3)cc1`, the “activity, negative = inhibition” value is -8.04%.
Turning to `O=c1cnc2cnc(Nc3ccccc3)nc2n1C[C@H]1CCCO1`, the AC50 is 0.794 µM (active).
On to `Oc1ccc([C@@H]2CNCc3sccc32)cc1O`, for which the “activity, negative = inhibition” value was 3.98%.
Consider `O=C(CC(=O)NN=C1CCCC1)NCCc1ccccc1`, for which the “activity, negative = inhibition” value is -25.7%.
`CC(=O)NNc1cccc(Cl)n1`: the “activity, negative = inhibition” value is -17.3%.
The same measure, in the same setting: next, `Cc1nn(-c2ccc(Cl)cc2)c2sc(C(=O)c3c(N)n(C)c(=O)n(C)c3=O)cc12`: -17.7%.
On to `COC(=O)C/C=C\[C@H](C)[C@H](CO)NS(=O)(=O)c1ccc(C)cc1`, for which the activity, negative = inhibition was -2.78% [at 11.4 µM].
As to `CC(=O)c1ccc(-n2nnnc2SCC(=O)Nc2cccc(NC(=O)c3ccco3)c2)cc1`, the AC50 was 0.501 µM (active).
`CCNc1ncc2ncc(=O)n(C[C@H]3CCCO3)c2n1`: the AC50 was 10 µM (active).
On to `COc1ccccc1CN(Cc1cc2cc3c(cc2[nH]c1=O)OCCO3)Cc1nnnn1Cc1ccco1`, for which the half-maximal activity concentration (AC50) is 17.8 µM (active).
Take `Cn1c(=O)c(-c2cccc(C#N)c2)nc2cnc(Oc3ccccc3)nc21`: the AC50 is 1.58 µM (active).
For `CCNc1ncc2ncc(=O)n(Cc3ccc(F)cc3)c2n1`, the AC50 is 1 µM (active).
The same measure, in the same setting: next, `CCC(=O)OCN1C(=O)C=CC1=O`: 3.16 µM (active); `CN(C)C(=O)c1ccc(-c2cncnc2NCc2cccs2)cc1`: 20 µM (active); `COc1ccc(NC(=O)N(C2CCCCC2)C(C)c2cccnc2)c(OC)c1` (stereo not drawn): 14.1 µM (active).
`Cc1cnc(CNc2ncncc2-c2ccccc2C)cn1`: the half-maximal activity concentration (AC50) is 25.1 µM (active).
Take `Cc1cccc(C(=O)O/N=C(\N)c2cccc([N+](=O)[O-])c2)c1`: the AC50 is 2.51 µM (active).
Consider `CC(=O)NCCc1c(Cc2ccccc2)[nH]c2ccccc12`, for which the AC50 is 12.6 µM (active).
Take `O=C(O)Cn1ccnc1[N+](=O)[O-]`: the activity, negative = inhibition was -3.98% [at 11.4 µM].
In the case of `Cn1cc(/C=N/n2cnc3scc(-c4ccccc4)c3c2=O)c2ccccc21`, the AC50 is 8.91 µM (active).
On to `Cc1ccc2nc(NC(=O)CSc3nc4c(c(=O)n3C)SC(C)C4)sc2c1` (stereo not drawn), for which the AC50 was 5.01 µM (active).
The same measure, in the same setting: the same measure for `COc1ccc(-n2nnnc2SCC(=O)Nc2ccccc2)cc1`: 6.31 µM (active).
Same read-out and setting: next, `CS(=O)(=O)c1ccc(-c2cc(Br)sc2-c2ccc(F)cc2)cc1`: 0.398 µM (active); `Nc1cc(Cl)ccc1Oc1ccccc1`: 7.94 µM (active).
As to `CN(C)c1ccc(/C=N\NC(=O)c2cnc3ccccc3c2)cc1`, the AC50 was 1.58 µM (active).
Consider `CC(C)CC(=O)Nc1ccccc1-c1nnn(CC(=O)N2CCc3ccccc3C2)n1`, for which the “activity, negative = inhibition” value was -27%.
As to `Cc1cc(C)c(Cn2cnc(-c3ccc([N+](=O)[O-])cc3)c2)c(C)c1`, the concentration at half-maximal activity (AC50) is 15.8 µM (active).
With `CCOC(=O)N1CCN(C(=O)c2cnc3n(c2=O)CCS3)CC1`, the “activity, negative = inhibition” value is 5.62%.
Still for that read-out and setting: the same measure for `COc1ccc(NC(=O)N2CCCC3(CCN(S(=O)(=O)c4ccccc4)CC3)C2)cc1`: -19.8%; for `CC(C)c1ccccc1-n1c(SCC(=O)N2CCN(c3ccccc3)CC2)nnc1-c1cccnc1`: -23.2%; for `COC(=O)N1CCC[C@@]2(CCN(C(=O)Nc3ccc(OC)cc3)C2)C1`: -2.89%.
With `C[C@H](NC[C@H](O)CP(=O)(O)Cc1ccccc1)c1ccc(Cl)c(Cl)c1`, the “activity, negative = inhibition” value was -7.11%.
Same read-out and setting: the same measure for `O=C(c1ccccc1NS(=O)(=O)c1cccc([N+](=O)[O-])c1)N1CCOCC1`: -7.04%; for `CC(C)[C@]1(Cl)CC[C@@H]2[C@]3(C)CCC[C@@](C)(C(=O)O)[C@H]3C[C@H](Cl)[C@@]2(Cl)[C@H]1Cl`: -13% [at 11.4 µM].
Regarding `COC(=O)CSc1nnc(C)n1-c1cccc(OC)c1`, the “activity, negative = inhibition” value is -13.4%.
